The source of these data is PubChem BioAssay (NCATS).

Assay [1] is described as follows: Primary qHTS for inhibitors of nuclear receptor binding SET domain protein 2 (NSD2) in an isogenic RCH-ACV NSD2 p.E1099K mutant (9B) (AID 1645876).
Assay [2] is described as follows: Primary qHTS for inhibitors of nuclear receptor binding SET domain protein 2 (NSD2) in an RCH-ACV wild type WT cells (2C) (AID 1645877).

Inconclusive results are not listed. Values without a mark were called inactive. Activity calls are given as the source filed them. The call rests on the fitted dose curve; in most records, active means well fitted curve in the direction sought with a large enough effect; inconclusive means small, poorly fitted or top-dose-only effect, or another doubt; inactive means no such curve, though single readings can be large; an effect the other way counts as inactive or inconclusive.
Further: nearly all actives have a fitted effect of over 70% in size.
On the % scale 0 is the no-effect control and ±100 the full control effect; potency means the concentration at half of the fitted maximal effect.

As for `C/C=C(\C)C(=O)O[C@H]1[C@@H](O[C@]2(COC(=O)CC(C)C)O[C@H](COC(=O)C(C)C)[C@@H](OC(C)=O)[C@@H]2O)O[C@H](COC(C)=O)[C@@H](O)[C@@H]1O`, the Potency result in assay [1] and in assay [2] was “inactive” in each case.
Consider `COc1cc(C2Oc3c(O)cc(CCCO)cc3C2CO)ccc1O[C@H]1O[C@H](C)[C@@H](O)[C@H](O)[C@@H]1O` (stereo partly drawn), for which the Potency entry in assay [1] and in assay [2] was “inactive” each time.
As to `C[C@@H]1C(=O)O[C@H]2[C@H]1CC[C@@]1(C)C(=O)C=C[C@](C)(O)[C@H]21`, the Potency result in assay [1] and in assay [2] was “inactive” each time.
Take `Cc1cc(O)c(C(C)C)cc1O[C@@H]1O[C@H](CO)[C@@H](O)[C@H](O)[C@H]1O`: the Potency entry in assay [1] and in assay [2] was “inactive” throughout.
Take `CC1C/C=C/C=C\CCCCC(O)C/C=C/C(=O)O1` (stereo not drawn): the Potency result in assay [1] and in assay [2] was “inactive” in each case.
On to `CC1=CCC2C(C)(CO)CCCC2(C)C1CC12OC1C(O)C(CO)=CC2O` (stereo not drawn), for which the Potency entry in assay [1] and in assay [2] was “inactive” each time.
With `COC(=O)C[C@@H]1C(C(=O)O)=CO[C@@H](O[C@@H]2O[C@H](CO)[C@@H](O)[C@H](O)[C@H]2O)/C1=C\COC(=O)/C=C\c1ccccc1`, the Potency result in assay [1] and in assay [2] was “inactive” throughout.
In the case of `CCOc1c2c(c(OCC)c3ccccc13)C(=O)N(c1ccc(CC(=O)NS(=O)(=O)c3ccccc3)cc1)C2`, the Potency entry in assay [1] and in assay [2] was “inactive” in each case.
Consider `COc1ccc2c(c1)O[C@H](O[C@@H]1O[C@H](CO)[C@@H](O)[C@H](O)[C@H]1O)C(=O)N2`, for which the Potency result in assay [1] and in assay [2] was “inactive” in each case.
Regarding `CC(NC(=O)CC(=O)O)c1nc2ccccc2c(=O)[nH]1` (stereo not drawn), the Potency result in assay [1] and in assay [2] was “inactive” in each case.
Regarding `C[C@H]1C[C@H]2[C@@H]3CCC4=CC(=O)C=C[C@]4(C)[C@@]3(F)[C@@H](O)C[C@]2(C)[C@@]1(O)C(=O)COP(=O)(O)O`, in assay [1], the Potency entry was “inactive”. The Potency in assay [2] was 0.0578 µM (active).
Taken in the same sequence, the figures for `C[C@@H]1CC[C@]2(C(=O)O)CC[C@]3(C(=O)O)C(=CCC4[C@@]5(C)CC[C@H](O[C@@H]6O[C@@H](C)[C@H](O[C@@H]7O[C@H](CO)[C@@H](O)[C@H](O)[C@H]7O)[C@@H](O)[C@H]6O)C(C)(C)C5CC[C@]43C)C2[C@H]1C` (stereo partly drawn) were “inactive” and “inactive”.
For the molecule `COc1c(OC2OC(CO)C(O)C(O)C2O)ccc(O)c1C(=O)OCc1ccccc1O[C@@H]1O[C@H](CO)[C@@H](O)[C@H](O)[C@H]1O` (stereo partly drawn), the Potency result in assay [1] and in assay [2] was “inactive” each time.
In the case of `COc1cc(C(=O)OC[C@H]2O[C@H](O[C@@]3(CO)O[C@@H](CO)[C@H](O)[C@H]3O)[C@H](O)[C@@H](O)[C@@H]2O)ccc1O`, the Potency entry in assay [1] and in assay [2] was “inactive” throughout.
Consider `Cc1ncc([N+](=O)[O-])n1CC(O)CN1CCOCC1` (stereo not drawn), for which the Potency entry in assay [1] and in assay [2] was “inactive” throughout.
Turning to `C/C(=C/CO)CC[C@@H]1[C@@]2(C)CCC[C@](C)(C(=O)O)C2CC[C@@]1(C)O` (stereo partly drawn), the Potency result in assay [1] and in assay [2] was “inactive” throughout.
For the molecule `CC(=O)O[C@H]1[C@H](Oc2ccccc2COC(=O)C2(O)C=CCCC2=O)O[C@H](CO)[C@@H](O)[C@@H]1O` (stereo partly drawn), the Potency was 8.93 µM (active) in assay [1] and 7.09 µM (active) in assay [2].
Regarding `CC(C)=CCCC1(C)Oc2cc3c(c4c2C2C(O4)C(C)(O)CCC21)CN(C(CCC(=O)O)C(=O)O)C3=O` (stereo not drawn), the Potency entry in assay [1] and in assay [2] was “inactive” throughout.
`CCCC(N[C@@H](C)C(=O)N1[C@H](C(=O)O)C[C@@H]2CCCC[C@@H]21)C(=O)OCC` (stereo partly drawn): the Potency entry in assay [1] and in assay [2] was “inactive” in each case.
For `C/C=C/C=C/C(CC(=O)O)Nc1ccc(C=O)cc1` (stereo not drawn), the Potency entry in assay [1] and in assay [2] was “inactive” each time.
As to `C[C@H]1CC[C@@]2(OC1)O[C@H]1CC3C4CC=C5C[C@H](O)C[C@@H](O[C@@H]6O[C@@H](C)[C@H](O)[C@@H](O)[C@H]6O[C@@H]6O[C@@H](C)[C@H](O)[C@@H](O)[C@H]6O)[C@]5(C)C4CC[C@]3(C)[C@H]1[C@@H]2C` (stereo partly drawn), the Potency result in assay [1] and in assay [2] was “inactive” each time.
Regarding `CN1C(=O)N[C@@H](Cc2c[nH]c3c(Cl)cccc23)C1=O`, the Potency entry in assay [1] and in assay [2] was “inactive” each time.
On to `CCC[C@@H]1C[C@@H](C(=O)N[C@H](C(C)Cl)[C@H]2O[C@H](SC)[C@H](O)[C@@H](O)[C@H]2O)N(C)C1` (stereo partly drawn), for which the Potency entry in assay [1] and in assay [2] was “inactive” throughout.
In the case of `COC(=O)c1ccc(O[C@@H]2O[C@H](CO)[C@@H](O)[C@H](O)[C@H]2O)c(OC)c1`, the Potency entry in assay [1] and in assay [2] was “inactive” throughout.
With `C=C1CC[C@H]2[C@@H](/C=C(\C)C(=O)[C@@]3(OC(C)=O)C[C@H](C)[C@H](OC(C)=O)[C@@H]3[C@H]1OC(C)=O)C2(C)C`, the Potency entry in assay [1] and in assay [2] was “inactive” in each case.
Take `CC1CC(O)C2(C)C(C(=O)O)=CCCC2C1(C)CCc1ccoc1` (stereo not drawn): the Potency entry in assay [1] and in assay [2] was “inactive” in each case.
Take `O=C(OCc1cccc(O)c1O[C@@H]1O[C@H](CO)[C@@H](O)[C@H](O)[C@H]1O)C1(O)C(=O)C2C=CC1C1C=CC(=O)C(O)(C(=O)OCc3cccc(O)c3O[C@@H]3O[C@H](CO)[C@@H](O)[C@H](O)[C@H]3O)C21` (stereo partly drawn): in assay [1], the activity change, negative = viability loss was -9.51% [at 9.23 µM]. Also, the activity change, negative = cell killing in assay [2] was -22.5% [at 9.23 µM].
For `C[C@H]1[C@H](C)CC[C@]2(C(=O)O)CC[C@]3(C)C(=CC[C@@H]4[C@@]5(C)C[C@@H](O)[C@H](O)[C@@](C)(CO)[C@@H]5CC[C@]43C)[C@H]12`, the Potency result in assay [1] and in assay [2] was “inactive” each time.
Regarding `CCC/C=C/C(=O)O[C@H]1CC(C)(C)CC2[C@]13[C@H](O)O[C@@]21CCC2[C@@]4(C)CC[C@H](O[C@@H]5O[C@H](C(=O)O)[C@@H](O)[C@H](O[C@@H]6O[C@H](CO)[C@H](O)[C@H](O)[C@H]6O[C@@H]6O[C@@H](C)[C@H](O)[C@@H](O)[C@H]6O[C@@H]6OC[C@](O)(CO)[C@H]6O)[C@H]5O[C@@H]5O[C@H](CO)[C@H](O)[C@H](O)[C@H]5O)C(C)(C)C4CC[C@@]2(C)[C@]1(C)C[C@H]3OC(C)=O` (stereo partly drawn), the activity change, negative = viability loss in assay [1] is -22.9% [at 9.23 µM]. In addition, in assay [2], the activity change, negative = cell killing is -16.1% [at 9.23 µM].
